From PubChem BioAssay
The list is not random: actives were taken first. Their share in the collection is about 5.9%.
HSF1 inhib: HSF1 inhibitors in luciferase reporter cells, primary screen, cell-based, NIH3T3, luminescence. NIH3T3-HGL HSE-luciferase, MG132-induced, luminescence 8 h; stronger effect = lower value. activity change, negative = inhibition, % at 7.5 µM (by protocol). 300,000 tested, 0.77% active. AID 2098, 2009;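 active = more than half of replicate wells show activity change below -50%, luminescence cut by over half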;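 also: luciferase reports HSF-1 transcriptional activity via heat shock element; 0% = median of DMSO wells and -100% = zero luminescence signal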
HSF-1 act: HSF-1 activators, primary screen, NIH3T3-HGL cells, MG132 stress, luminescence, single point. NIH3T3-HGL HSF-1 luciferase reporter, 8 h; 100% = twice DMSO control signal. activation, % at 9 µM. 300,000 tested, 1.7% active;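 active = mean replicate activation of at least 50% with a set share of replicates each reaching 50%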;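 also: 0% = median of the neutral control wells and 100% = twice that signal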
GAA850 FXN act: FXN promoter activators, primary screen, cell-based, luciferase luminescence, HEK293 lucGAA850; activation, % at 6 µM; 360,000 tested, 0.56% active; AID 540364, 2011; HEK293 lucGAA850 FXN promoter luciferase reporter, 24 h; percent of 10 µM SAHA response;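 active = activation above the average of all compounds screened plus 3 SD, cutoff fixed separately per campaign, cut at about 7.5% in these data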;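 also: 0% = DMSO wells and 100% = 10 µM SAHA wells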
NR0B1 inh: DAX1 (NR0B1) inhibitors, primary screen, cell-based, HEK293, Gal4-DAX1, luciferase luminescence; Nuclear receptor subfamily 0 group B member 1 (Homo sapiens), P51843; HEK293 Gal4-DAX1 luciferase reporter; inhibition, % at 6.75 µM; 340,000 tested, 0.99% active; AID 504766, 2011;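 active = inhibition above the mean over all tested compounds plus 3 SD, cut at about 4.2% in these data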;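 also: 0% = DAX1-transfected cells with DMSO and 100% = empty-vector control cells with DMSO; inhibition shows as a rise in luminescence from relieved DAX1 repression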
AHR activator: AHR activators, primary screen, cell-based, luminescence, luciferase reporter, human; Aryl hydrocarbon receptor (Homo sapiens), P35869; AHR-responsive luciferase reporter cells; activation, % at 5 µM; 320,000 tested, 2.5% active; in the data active = activation above about 47%;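 also: 0% = vehicle wells and 100% = reference agonist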
Target sequence (P35869 whole entry, looked up): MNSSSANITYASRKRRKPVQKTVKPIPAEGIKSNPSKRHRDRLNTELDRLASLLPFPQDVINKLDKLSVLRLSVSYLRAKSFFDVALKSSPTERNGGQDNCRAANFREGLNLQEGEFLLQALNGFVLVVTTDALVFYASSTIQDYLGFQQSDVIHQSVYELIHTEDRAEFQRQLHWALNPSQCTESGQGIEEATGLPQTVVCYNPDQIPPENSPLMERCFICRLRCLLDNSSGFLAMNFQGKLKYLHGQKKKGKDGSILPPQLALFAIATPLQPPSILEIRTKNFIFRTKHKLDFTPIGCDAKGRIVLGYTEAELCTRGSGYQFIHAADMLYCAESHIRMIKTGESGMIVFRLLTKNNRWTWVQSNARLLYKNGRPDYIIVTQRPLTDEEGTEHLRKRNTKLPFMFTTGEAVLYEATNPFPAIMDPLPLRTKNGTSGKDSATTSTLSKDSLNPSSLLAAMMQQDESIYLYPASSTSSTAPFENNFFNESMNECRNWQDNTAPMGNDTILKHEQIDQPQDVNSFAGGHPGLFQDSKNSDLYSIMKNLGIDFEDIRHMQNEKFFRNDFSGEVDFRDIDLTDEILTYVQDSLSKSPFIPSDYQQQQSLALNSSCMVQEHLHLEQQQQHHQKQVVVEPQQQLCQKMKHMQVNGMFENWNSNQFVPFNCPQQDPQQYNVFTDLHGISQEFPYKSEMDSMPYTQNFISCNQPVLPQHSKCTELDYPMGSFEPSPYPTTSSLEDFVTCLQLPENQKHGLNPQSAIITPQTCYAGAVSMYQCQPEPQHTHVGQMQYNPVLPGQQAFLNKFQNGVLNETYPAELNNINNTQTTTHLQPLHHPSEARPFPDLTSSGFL
HSP90 refold inh: HSP90 inhibitors, primary screen, cell lysate, luminescence; AID 1789, 2009; 290,000 tested, 0.91% active; inhibition, % at 5.6 µM; Rabbit reticulocyte lysate, luciferase refolding luminescence, 3 h;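 active = inhibition above the screen-wide mean plus 3 SD, computed separately per campaign, cut at about 16% in these data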;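 also: 0% = DMSO wells and 100% = 60 µM geldanamycin wells; inhibitors lower the luminescence because luciferase stays unfolded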
* hit, by the source's call; ? = inconclusive; . = no result shown.

SMILES | HSF1 inhib | HSF-1 act | GAA850 FXN act | NR0B1 inh | AHR activator | HSP90 refold inh
CC(=O)Nc1ccc(S(=O)(=O)NNC(=O)c2cc3c4ccccc4n(C)c3s2)cc1 | 6 | -2 | 0 | -2 | 75* | 2
CCc1nnc(N/N=C\c2ccc(OC(C)=O)c(OC)c2)n1N | ? | -62 | 0 | -1 | 2 | 0
Cc1ccc(C)c(CSc2nc3[nH]ncc3c(=O)[nH]2)c1 | -3 | 12 | -3 | -1 | 48* | -1
CCOC(=O)c1sc(NC(=O)c2ccc(C)s2)cc1C | 49 | 69* | 4 | 1 | -19 | 3
O=C(NC1CC1)c1ccc2nc([C@@H]3O[C@H](CO)[C@H](O)[C@H](O)[C@H]3O)[nH]c2c1 | . | . | 1 | . | . | .
COC(=O)Cn1c(=O)c2c(nc3n2CC(C)CN3CCc2ccccc2)n(C)c1=O (stereo unspecified) | 18 | 63* | -1 | -2 | . | -5
CCCOc1ccc(C(=O)NNC(=S)NC(=O)c2cccs2)cc1 | -55* | -62 | -3 | 0 | 5 | -8
COc1ccc(N(C(C)=O)c2nc(C)cc(C)c2C#N)c(OC)c1 | 13 | 48 | 1 | 2 | 78* | 2
Cc1cccc(C)c1NC(=O)COC(=O)C1C2CC3OC(=O)C1C3C2 (stereo unspecified) | -3 | 19 | 0 | 5.2* | 0 | -2
Cc1cnc(C(=O)Nc2nnc(C3CC3)s2)cn1 | 4 | 10 | 3 | 0 | 10 | -3
Fc1ccc(-n2cc(CNCCc3ccccn3)c(-c3ccccc3Cl)n2)cc1 | -52* | -65 | 3 | 1 | -1 | 3
Cc1oc(-c2cccc(Cl)c2)nc1CN1CCCC(C(=O)NC(C)c2ccc3c(c2)OCCO3)C1 (stereo unspecified) | 27 | 54* | 4 | -3 | 0 | 4
O=C(Cn1c(SCC(=O)NC2CCCC2)nnc1-c1ccncc1)Nc1ccc2c(c1)OCO2 | -3 | -6 | 1 | -1 | 66* | 2
OCCOCCn1c(CCNc2nc(-c3ccc(Cl)cc3)cs2)nc2cc(Cl)c(Cl)cc21 | 12 | 1 | 1 | -2 | 59* | .
COc1ccc(-c2cc3ccc(O)cc3oc2=O)cc1 | 26 | 51* | 4 | 1 | 0 | 1
O=c1c2ccccc2nc(COc2ccccc2)n1/N=C/c1c[nH]c2ccccc12 | 2 | 15 | 0 | 0 | 63* | 5
O=[N+]([O-])c1ccc(COc2cccc3cccnc23)cc1 | 24 | 59* | 4 | 0 | -1 | 2
Cc1[nH]c2ccccc2c1/C=C/c1nc2ccccc2c(=O)n1CCO | -1 | 0 | -5 | -3 | 52* | -7
Cc1cc(NCCCN2CCOCC2)n2ncc(-c3ccccc3)c2n1 | -12 | -27 | 5 | 2 | 38 | -1
CCCCCC(=O)N(Cc1ccccc1)c1c(N)n(CCOC)c(=O)[nH]c1=O | 9 | -1 | 1 | 0 | -1 | 1
c1ccc(CCNc2cc(-c3ccc4ccccc4c3)nc3ccnn23)nc1 | . | . | 0 | . | . | .
O=Cc1sc(Nc2ccccc2)nc1Cl | ? | -24 | 0 | -2 | 7 | 3
Cc1ccc(C(=O)N/N=C2\CC3CC=CC23)c(C)c1 (stereo unspecified) | 14 | 4 | 2 | 5.7* | 3 | -1
CCCCN(C)c1c(C)nc2ccc(C(=O)N(C)Cc3ccco3)cn12 | . | . | -1 | . | . | .
Cc1ccc(NC(=O)c2ccccn2)c(Br)c1 | 30 | 58* | 2 | 6.4* | -4 | -1
SMILES | HSF1 inhib | HSF-1 act | GAA850 FXN act | NR0B1 inh | AHR activator | HSP90 refold inh
CCn1c(SCC(=O)c2ccccc2)nc2ccccc2c1=O | 7 | 20 | 3 | -1 | 17 | 3
c1ccc(OCCOc2cccc3cccnc23)cc1 | 10 | 11 | 3 | 1 | 4 | -4
C[C@@H]1CCCCO[C@H](CN(C)C(=O)Nc2ccc3c(c2)OCO3)[C@H](C)CN([C@@H](C)CO)C(=O)c2cc(NS(=O)(=O)c3ccc(Cl)cc3)ccc2O1 | . | . | -9 | 0 | . | .
CCc1ccccc1Nc1nc(-c2cccnc2)cs1 | 4 | 17 | 3 | -1 | 7 | -1
Cc1[nH]c2ccccc2c1C(C[N+](=O)[O-])c1ccco1 (stereo unspecified) | 7 | 18 | -1 | 0 | 9 | -1
COc1ccc(C(OC(=O)c2ccco2)C(=O)NC2CCCC2)cc1 (stereo unspecified) | -5 | 3 | 1 | -1 | -1 | 1
O=C(CCNC(=O)c1ccc(Cl)cc1)Nc1ncccc1O | -87* | -89 | 3 | 1 | 8 | -3
CCCCc1cc(O)c(CCCC)c(O)c1 | 127 | 182* | 4 | 2 | 16 | -3
Cc1c(C(=O)Nc2nccs2)oc2c(Cl)cccc12 | 9 | 4 | 2 | 2 | 55* | .
Cc1ccc(NC(=O)c2cc3ccccc3oc2=O)cc1S(=O)(=O)N(C)C | -89* | -91 | -15 | . | -8 | 38*
O=C(Nc1ccc2c(c1)OCCO2)NC1(C(F)(F)F)Oc2ccccc2O1 | -67* | -72 | -11 | -2 | 8 | -2
COc1cc(OC)c(NS(=O)(=O)c2cc(C(=O)OCC(=O)NCC3CCCO3)ccc2OC)cc1Cl (stereo unspecified) | 3 | 13 | -1 | 1 | 4 | -1
O=C(COc1ccc(Br)cc1Cl)NC(=O)NCc1ccccc1 | 27 | 67* | 1 | 0 | 2 | -1
COc1ccc2nc(-c3ccccn3)[nH]c2c1 | 17 | 30 | 4 | 2 | 47* | 4
Cc1cc(C)cc(N(CCC#N)C(=O)COC(=O)CNC(=O)c2sc3ccccc3c2Cl)c1 | 0 | 21 | -1 | 2 | -2 | .
Cc1ccc(C)c(S(=O)(=O)N2CCN(C(=O)c3ccccc3Cc3ccccc3)CC2)c1 | -1 | -4 | -5 | 0 | 0 | .
C=CCN(C(=O)CCC(=O)Nc1cc(C)on1)C(C(=O)NC(C)(C)C)c1cccc(OC)c1OC (stereo unspecified) | 30 | 83* | -4 | 0 | -1 | -1
Cc1ccc(F)c(C(=O)N2CCCC(C)(C(=O)NS(=O)(=O)C3CC3)C2)c1F (stereo unspecified) | . | . | 2 | . | . | .
C#CCOc1c(Cl)cc(/C=C2/C(=O)ON=C2C)cc1OCC | 16 | 52* | 1 | -1 | 1 | 2
Nc1ccn(Cc2ccccc2)n1 | -3 | 15 | 1 | 0 | 5 | -2
CC(CNC(=S)Nc1cc(F)cc(F)c1)CSc1ccc(Cl)cc1 (stereo unspecified) | -1 | 4 | -1 | -2 | 2 | 5
